Screening data as filed in PubChem BioAssay.
In the library only some 2.8% were active in any assay of this set; here they are far more common.
Shn3 3UTR inh: Schnurri-3 reporter inhibition in Clone20 osteoblasts; Clone20 osteoblast Shn3 3'UTR firefly luciferase, 24 h; inhibition, % at 12.5 µM; actives 0.52% (n = 360,000); AID 588674;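 active means mean inhibition of at least 75% with every replicate also reaching 75%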
Peg3 promoter: Peg3 promoter activity inhibition. inhibition, % at 20 µM. AID 588405. HeLa PEG-Prom luciferase reporter, luminescence, overnight. actives 1.7% (n = 360,000);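 active means inhibition of at least 50% at 20 µM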
HIF-2a inh: blocks HIF-2a reporter activity; 786-0 RCC cells HIF-2a reporter, luciferase luminescence, overnight; inhibition, % at 18.8 µM; actives 0.72% (n = 360,000);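 active means inhibition of the luminescence signal of 40% or more relative to plate controls, in a single-dose primary screen at 18.75 µM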
TRPM1 prom inh: reduces MITF-dependent TRPM1 promoter luciferase signal; inhibition, % at 12.5 µM; SK-MEL-5 TRPM1 promoter luciferase, 24 h; actives 0.83% (n = 330,000); AID 488899;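 active means mean inhibition across replicates of 60% or more, whatever share of single replicates reaches that level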
CF NFkB block: cystic fibrosis NF-kB activation inhibition; KKLEB NF-kB-GFP reporter, PAF-induced, GFP fluorescence overnight; actives 0.86% (n = 360,000); inhibition, % at 5 µM; AID 588850;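 active means at least 50% inhibition at 5 µM, scaled per plate between neutral and stimulator controls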;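 further: PAF is a Pseudomonas aeruginosa culture filtrate used as stimulus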
KKLEB cytotox: CF airway cell cytotoxicity counter-screen. KKLEB CF airway cells viability, ATPlite luminescence, overnight; hits give low values; cells stimulated with P. aeruginosa culture filtrate. activity change (cytotoxicity), % at 5 µM. actives 0.36% (n = 360,000). AID 602141;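 active means corrected activity change at or below -50% at 5 µM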
Mdm2-MdmX confirm: Mdm2/MdmX (human) interaction inhibition, confirmed; actives 99% (n = 740); AID 504601; shares compounds with HIF-2a inh; SaOS-2 split-luciferase Mdm2/MdmX complementation, luminescence; inhibition, % at 8 µM;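 active means mean inhibition of the luminescence signal across two replicates at or above 26 percent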
HIF-2a conf: confirmation of HIF-2a inhibitors | shares compounds with HIF-2a inh | 786-0 RCC cells, HIF-2a luciferase reporter luminescence, overnight | inhibition, % at 18.8 µM | actives 56% (n = 1,800);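 active means mean inhibition across four replicates of at least 40 percent at the single tested concentration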
HIF-1a cs: HIF-1a inhibition counter-screen for HIF-2a hits. shares compounds with HIF-2a inh. AID 651589. actives 72% (n = 1,800). MiaPaCa-2 HIF-1a luciferase reporter, desferoxamine, overnight. inhibition, % at 18.8 µM;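 active means mean inhibition of the reporter signal across four replicates at the single tested dose of 50% or more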
Large screens that a line does not name were inactive (follow-up assays come after a bar, where shown).

COc1ccccc1-c1nnc(Sc2nc([N+](=O)[O-])nn2C)o1	Peg3 promoter 66 | Mdm2-MdmX confirm 97
Cc1ccc(Oc2c(C(N)=O)cc([N+](=O)[O-])cc2[N+](=O)[O-])cc1	Shn3 3UTR inh 93, Peg3 promoter 106, HIF-2a inh 94, TRPM1 prom inh 92, CF NFkB block 85, KKLEB cytotox -95 | Mdm2-MdmX confirm 102 | HIF-2a conf 74 | HIF-1a cs 102
O=C(N/N=C/c1ccc([N+](=O)[O-])s1)c1ccccc1Br	HIF-2a inh 70, TRPM1 prom inh 90 | HIF-2a conf 76 | HIF-1a cs 91
O=C(CNC1CCCC1)Nc1ccc(N2CCCCCC2)cc1	none
CC(=O)c1ccc(NC(=S)N2CCN(S(=O)(=O)c3ccc(F)cc3)CC2)cc1	none
CCCc1nnc(NC(=O)c2nc(S(=O)(=O)Cc3cccc(C)c3)ncc2Cl)s1	Shn3 3UTR inh 93, Peg3 promoter 109, HIF-2a inh 69, TRPM1 prom inh 78, CF NFkB block 94, KKLEB cytotox -90 | HIF-2a conf inactive | HIF-1a cs 106
CCOc1cc(NC(=O)C(C)C)c(OCC)cc1NC(=O)Nc1ccccc1	none
O=C(c1ccc(Cl)c([N+](=O)[O-])c1)N1CCN(c2ccccn2)CC1	none
COc1ccc(C2/C=C\CN(C(=O)C3CC3)[C@H](Cc3ccccc3)C(=O)N2Cc2ccc(F)cc2)cc1 (stereo partly drawn)	none
Cc1ccc(/C=N/Nc2cccc(C(=O)O)c2)s1	HIF-2a inh 62 | HIF-2a conf 59 | HIF-1a cs inactive
COCCNc1nnnc2c1sc1nc(N3CCOCC3)c3c(c12)CC(C)(C)OC3	none
Cc1cc(C)n(-c2nc(Nc3ccccc3)nc(-n3nc(C)cc3C)n2)n1	none
Cc1nc2cc(-c3ccc(Cl)cc3)nn2c(C)c1CCC(=O)NC(C)c1ccc2c(c1)OCCO2 (stereo not drawn)	HIF-2a inh 82 | HIF-2a conf 93 | HIF-1a cs 89
O=C(Nc1ccccc1)Nc1cc(Cl)cc(Cl)c1	none
O=C(NCc1cccnc1)/C(=C/c1ccc(-c2ccc(Cl)cc2)o1)S(=O)(=O)c1ccccc1	Shn3 3UTR inh 92, Peg3 promoter 101, HIF-2a inh 90, TRPM1 prom inh 93, CF NFkB block 73, KKLEB cytotox -54 | Mdm2-MdmX confirm 102 | HIF-2a conf 99 | HIF-1a cs 104
CC(C)CNC(=O)NC(=O)COC(=O)Cn1cnc2ccccc2c1=O	none
Cc1cccc(CS(=O)(=O)c2ncc(Cl)c(C(=O)Nc3c(C)cccc3C)n2)c1	Peg3 promoter 103, HIF-2a inh 47, CF NFkB block 98, KKLEB cytotox -66 | Mdm2-MdmX confirm 103 | HIF-2a conf 68 | HIF-1a cs 90
Cc1cccc(-n2c(C)c(C)c3c(N)ncnc32)c1	none
O=C(Cn1ncc(Cl)c(Cl)c1=O)NC(=O)NC1CCCCC1	Peg3 promoter 89, HIF-2a inh 84, TRPM1 prom inh 115, CF NFkB block 90, KKLEB cytotox -64 | Mdm2-MdmX confirm 101 | HIF-2a conf 92 | HIF-1a cs 106
CCCCn1c(N)c(N(CC(C)C)C(=O)COC(=O)C2(c3ccccc3)CC2)c(=O)[nH]c1=O	none
CCC(=O)OCCNc1cc(Sc2nc3ccccc3s2)c2nonc2c1[N+](=O)[O-]	Peg3 promoter 99, HIF-2a inh 53 | HIF-2a conf inactive | HIF-1a cs 61
NC(=O)C(C(=O)/C=C/c1ccc(Cl)cc1)=C1SCCS1	Peg3 promoter 61 (no result: Shn3 3UTR inh) | Mdm2-MdmX confirm 102
COc1ccc(C(=O)N/C(=C\c2cn(S(=O)(=O)N(C)C)c3ccccc23)C(=O)N2CCOCC2)cc1	none
CCSc1nnc(NC(=O)c2ccccc2C)s1	none
COc1ccc(C=C2C=C(C(C)(C)C)C(=O)C(C(C)(C)C)=C2)cc1OC	Shn3 3UTR inh 93, Peg3 promoter 105, HIF-2a inh 82 | HIF-2a conf 65 | HIF-1a cs 103
